# Compound activity (PubChem BioAssay)
# CYP2C19 act = activators of human cytochrome P450 2C19; P33261; AID 1025; activation factor at 5 µM; recombinant CYP2C19, luciferin-H EGE luminescence; active compounds read high; 0 = fully inhibited enzyme, 1 = untreated enzyme; 96,000 tested, under 10 active;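 active = activation factor of at least 2 at 5 µM in the primary screen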;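 also: 0 = wells with 2.5 mM tranylcypromine and 1 = vehicle-only wells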
# Target sequence (P33261 whole entry, looked up): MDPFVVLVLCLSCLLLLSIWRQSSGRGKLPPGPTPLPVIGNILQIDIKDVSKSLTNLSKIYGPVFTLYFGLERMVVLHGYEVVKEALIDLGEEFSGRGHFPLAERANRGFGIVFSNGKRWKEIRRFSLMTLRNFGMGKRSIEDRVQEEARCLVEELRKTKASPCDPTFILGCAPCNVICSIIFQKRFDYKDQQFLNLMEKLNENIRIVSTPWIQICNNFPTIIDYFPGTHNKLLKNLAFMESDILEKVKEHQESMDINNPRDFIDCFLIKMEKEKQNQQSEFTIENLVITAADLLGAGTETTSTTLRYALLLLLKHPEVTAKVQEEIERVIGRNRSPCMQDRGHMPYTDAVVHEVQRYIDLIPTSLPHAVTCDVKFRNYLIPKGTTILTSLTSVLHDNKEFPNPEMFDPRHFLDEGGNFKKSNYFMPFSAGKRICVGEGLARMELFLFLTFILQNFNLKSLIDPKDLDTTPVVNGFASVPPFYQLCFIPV
# cytoskel mod = alters cytoskeleton assembly in HUVEC cells; inhibition, % at 2 µM; actives 0.18% (n = 91,000); HUVEC TNFa F-actin phalloidin imaging, high content; AID 836;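 active = inhibition above the batch mean plus 3 SD and confirmed as a hit by visual image inspection, cut at about 30% in these data, passing the limit was not always enough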
# CYP2C19 inh = human CYP2C19 inhibition; P33261; CYP2C19 Supersomes, luciferin-H EGE luminescence, 30 min; inhibition, % at 5 µM; actives 21% (n = 96,000);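 active = CYP2C19 inhibition above a set limit at 5 µM in the primary screen, cut at about 50% in these data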;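 also: plate controls were negative control wells for no effect and 2.5 mM tranylcypromine positive control for full effect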
# E-sel TNF inh = blocks E-selectin expression induced by TNF alpha | HUVEC TNFa-induced E-selectin immunofluorescence, high content | inhibition, % at 2 µM | actives 0.71% (n = 120,000);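 active = inhibition above the batch mean plus 3 SD, and confirmed as a hit on visual image review, cut at about 43% in these data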;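 also: 0% = TNF-stimulated DMSO wells and 100% = unstimulated control wells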
# CYP2C9 inh = blocks human cytochrome P450 2C9. P11712. CYP2C9 Supersomes, luciferin-H conversion, luminescence. inhibition, % at 5 µM. actives 20% (n = 96,000);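 active = blocking of liver enzyme CYP2C9 beyond about 50% at 5 µM, limit read from the data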
# CYP2C9 activ = CYP2C9 (human) activation; actives 1.4% (n = 96,000); recombinant CYP2C9, luciferin-H conversion, luminescence; active compounds read high; factor 1 = untreated enzyme, 0 = blocked; AID 1024; activation factor at 5 µM;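 active = activation factor of 2 or more for CYP2C9 at a 5 µM dose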;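 also: 0 = sulfaphenazole-blocked wells and 1 = vehicle-only wells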
# An asterisk follows results filed as active; nt = no result given. Hits are enriched below; roughly 22% of the tested compounds scored in any of these assays.
SMILES,CYP2C19 act,cytoskel mod,CYP2C19 inh,E-sel TNF inh,CYP2C9 inh,CYP2C9 activ
CC(=O)c1ccc(NC(=O)C2CCCNC2=O)cc1 (stereo not drawn),1,nt,4.0,-38.9,2.0,1
CCOc1ccc(CCN2CN(CC)CNC2=S)cc1OCC,nt,nt,nt,-6.0,nt,nt
CC(C)C(OC(=O)c1cc2sccc2n1C)C(=O)NCC1CCCO1 (stereo not drawn),0.4,-8.8,56.5*,-14.6,43.3,0.6
Cc1cc(C)nc(NC(=O)C(c2ccccc2)c2ccccc2)n1,0.8,-5.6,20.7,0.7,70.7*,0.3
O=C1OCc2cc(NC(=O)C3COc4ccccc4O3)ccc21 (stereo not drawn),nt,nt,nt,-1.1,nt,nt
CSc1nc(C)cc(Oc2ccc(OCCOc3ccccc3)nn2)n1,0.9,1.7,14.1,-1.6,28.4,0.7
CCC1S/C(=N\S(=O)(=O)c2cccs2)N(C2CCCCC2)C1=O (stereo not drawn),0.2,11.6,78.7*,21.6,56.7*,0.4
Cc1ccccc1CN1CCN(CC(=O)NCc2ccc3c(c2)OCO3)C1=O,0.8,-15.7,15.4,20.8,76.0*,0.2
CCCc1nc2sc3c(c2c(=O)n1N)CCC3,0.3,0.4,74.5*,-3.0,-5.7,1.1
COC(=O)c1ccc(OCC(O)CN(CC(C)C)CC(C)C)cc1 (stereo not drawn),0.3,-4.8,73.6*,nt,70.9*,0.3
CCCn1c(=O)c2ccccc2n2c(SCC(=O)c3ccccc3)nnc12,0.6,4.4,37.5,nt,55.0*,0.4
COc1ccc(OC)c(S(=O)(=O)N2CCC(C(=O)NCCc3ccc(OC)c(OC)c3)CC2)c1,0.4,-1.6,61.0*,-10.9,15.3,0.8
CCSc1nnc(NC(=O)c2nc(-c3ccccc3)n(-c3ccccc3)n2)s1,0.5,14.9,54.9*,nt,92.3*,0.1
Cc1ccc(CNC(=O)CN2C(C)CCCC2C)cc1 (stereo not drawn),nt,nt,nt,-23.5,nt,nt
CCC(C)C(=O)Nc1nc(C)c(-c2csc(Nc3cc(Cl)ccc3OC)n2)s1 (stereo not drawn),1,-0.6,4.7,-8.0,46.2,0.5
O=C(COc1ncnc2sccc12)N1CCc2ccccc2C1,0.4,-15.4,59.1*,-21.4,30.9,0.7
O=C(CCNc1cccc(Cl)c1)c1ccco1,0.2,nt,84.9*,-28.4,36.4,0.6
Cc1nnc(SCCn2c(N(C)Cc3ccccc3)nc3c2c(=O)[nH]c(=O)n3C)s1,1,-20.5,-3.8,14.4,9.0,0.9
Cc1ccc(C(=O)O)cc1S(=O)(=O)N1CCC(C(=O)O)CC1,1.2,9.4,-17.8,0.8,-25.3,1.3
O=C(O)CC(c1ccccc1)c1ccccc1,1.1,7.7,-5.1,-6.5,51.8*,0.5
O=C(COc1ccc(S(=O)(=O)NC2CCCCC2)cc1)NC1CCCCC1,nt,2.2,nt,11.9,nt,nt
O=C(NCCN1CCOCC1)c1ccc2c(c1)N(Cc1ccccc1)CCS2,0.5,5.6,53.9*,14.7,63.3*,0.4
CC1CCCCN1C(=O)CSc1nnc(CSc2ncccn2)n1C (stereo not drawn),1.1,15.7,-14.7,-18.5,-8.6,1.1
CN(C)S(=O)(=O)c1ccc(C(=O)Nc2ccccc2OC(F)(F)C(F)F)cc1,1,13.1,-1.1,-15.7,31.4,0.7
CCOc1ccc(S(=O)(=O)Nc2nc3ccc(OC)cc3s2)cc1,0.2,-2.5,82.3*,-15.0,98.6*,0
SMILES,CYP2C19 act,cytoskel mod,CYP2C19 inh,E-sel TNF inh,CYP2C9 inh,CYP2C9 activ
Cc1cc(C)n(-c2cc(-c3ccccc3)nc(C)n2)n1,0.8,-8.1,22.5,-35.2,21.8,0.8
Cc1cccc(NC(=O)Cn2c(=O)oc3ccccc32)c1,0.4,-0.7,58.1*,3.0,6.3,0.9
Cc1cc(=O)n2c(c1C#N)SC1CCCCC12O (stereo not drawn),1,-42.6,4.8,-26.7,-1.8,1
Cc1cccc(N2CCN(CC(=O)Nc3ccccc3[N+](=O)[O-])CC2)c1C,0.6,10.1,43.5,20.7,67.2*,0.3
CC1=C(C(=O)NC2CCC(C)CC2)C2(CCC(C)CC2)OC1=O (stereo not drawn),0.7,-3.4,29.7,nt,34.8,0.7
O=C(NCCCN1CCN(c2ccccc2F)CC1)C1CCCN(S(=O)(=O)c2cnc[nH]2)C1 (stereo not drawn),0.8,0.7,19.6,nt,33.9,0.7
O=C(c1ccccc1Cl)N1CCN(c2ccccn2)CC1,0.2,23.8,81.7*,-40.5,77.5*,0.2
COc1cccc(NC(=O)CNC(=O)c2ccc(OC)c(OC)c2)c1,nt,nt,nt,2.1,nt,nt
O=C(O)CCCNS(=O)(=O)c1cccs1,1,-0.1,2.7,nt,2.5,1
CCC(C)(C)n1nnnc1CN(Cc1ccc(Cl)cc1)Cc1ccco1,0,9.0,97.4*,-7.9,95.6*,0
CC(C)OCCCNC(=O)c1sc(=S)n(C)c1N,0.4,-6.6,57.1*,nt,67.4*,0.3
Cc1ccc(-n2c(=O)c3ccccc3n(CC(=O)NCc3ccco3)c2=O)cc1,nt,nt,nt,-3.9,nt,nt
CCOc1ccc2nc(NS(C)(=O)=O)sc2c1,1,-12.6,-0.9,-19.6,28.9,0.7
S=C(c1ccc(-c2ccc(Cl)cc2)o1)N1CCCCC1,0.1,-11.7,92.3*,1.0,80.2*,0.2
COc1cc(C2c3c(oc4c(C)cc(C)cc4c3=O)C(=O)N2Cc2cccnc2)cc(OC)c1OC (stereo not drawn),nt,-12.8,nt,-17.7,nt,nt
COc1cccc(CC(NC(C)=O)C(=O)NC2CCN(c3nc(C)cc(C)c3C#N)CC2)c1 (stereo not drawn),0.3,20.4,67.3*,nt,27.9,0.7
O=C1/C(=C/c2ccccn2)COc2ccccc21,nt,nt,nt,14.4,nt,nt
CN1CCc2c(sc3nc(SCC(N)=O)n(-c4ccccc4)c(=O)c23)C1,0.3,nt,69.0*,-18.8,16.0,0.8
CCc1cccc(NC2c3ccccc3C(=O)N2c2cccnc2)c1 (stereo not drawn),0,nt,96.6*,-28.3,53.0*,0.5
O=C(NCc1ccco1)c1cnn2c(C(F)(F)F)cc(-c3cccs3)nc12,0.7,-6.6,33.6,14.5,50.7*,0.5
COc1ccc(NC(=O)CCN2CCN(S(=O)(=O)c3ccc(C(C)C)cc3)CC2)cc1,0.6,-16.2,38.4,-2.9,65.9*,0.3
COc1ccccc1CCNC(=O)CSc1nc(-c2ccco2)cc(C(F)(F)F)n1,1,nt,3.4,nt,5.0,0.9
CN(C)c1ccc(CNC(=O)CN(C)S(=O)(=O)c2cccc3cccnc23)cc1,0.3,19.2,70.3*,nt,44.3,0.6
Cc1ccc(-n2c(=O)[nH]c3cc(C(=O)NC4CCN(Cc5ccccc5)CC4)ccc3c2=O)cc1,1,-3.0,4.2,-2.0,1.7,1
O=C(Nc1cccc2c1CCCC2)c1ccc(Br)o1,0.8,-0.1,16.0,11.3,-5.8,1.1
CC(C(=O)NC(=O)NCc1ccccc1)N1C(=O)c2ccccc2C1=O (stereo not drawn),0.8,0.6,21.5,1.5,16.2,0.8
Clc1ccc(Oc2nc(Oc3ccc(Cl)cc3)nc(N3CCOCC3)n2)cc1,0.9,-11.9,14.9,nt,15.1,0.8
